# From PubChem BioAssay
# The list is not random: actives were taken first. Their share in the collection is about 7.4%.
# SMN2 splice up – qHTS Assay for Enhancers of SMN2 Splice Variant Expression. HEK293 SMN2-luciferase splicing reporter, luminescence, 30-36 h. Potency, µM (doses to about 46.1 µM), for the others: at the top dose activity change, positive = activation, usual class: activators. hit rate 2.8% among 210,000; note: % of control where 0% means no effect; nearly all actives have a fitted effect of over 55% in size
#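 qHTS luciferase splicing reporter: luminescence rises when SMN2 exon 7 is included in transfected HEK293 cells. Compound exposure lasted 30-36 h at 37C, with 4.5 mM final sodium butyrate as control, followed by a ONE-Glo read.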
# Rab9 promoter act – qHTS Assay for Rab9 Promoter Activators | AID 485297, 2010 | hit rate 2.8% among 320,000 | Potency, µM (doses to about 9.22 µM), for inactives: at the top dose activation, negative = inhibition, hits mostly activators | Huh7 Rab9 promoter-luciferase reporter, luminescence, 24 h; note: % of control where 0% means no effect; nearly all actives have a fitted effect of over 60% in size
#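 Stable Rab9-luc Huh7, 1500 cells/well, 2 h settle; cmpd in DMSO, 24 h, 37 °C/5% CO2; luciferase reagent 10 min RT; luminescence.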
# ELG1 genotoxic – qHTS screen for small molecules that induce genotoxicity in human embryonic kidney (HEK293T) cells expressing luciferase-tagged ELG1 | HEK293T ELG1-luciferase reporter, luminescence, 16 h | Potency, µM (titrated, usually from 46 µM), without a hit: top-dose activity change, positive = activation, usual class: activators | hit rate 1.3% among 330,000; note: % of control where 0% means no effect; nearly all actives have a fitted effect of over 60% in size
#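 HEK293T cells expressing luciferase-tagged ELG1 were exposed to compound or DMSO vehicle for 16 hr at 37 °C and 5% CO2. Luciferase activity was then measured with ONE-Glo after 30 min at room temperature.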
# KinaseGlo FLuc – Counterscreen for Luciferase (Kinase-Glo TM) Inhibition. AID 1379, 2008. Potency, µM (series often up to 38.3 µM), without a hit: top-dose activity change, negative = inhibition, usual class: inhibitors. Kinase-Glo luciferase, ATP luminescence, 8 min. hit rate 0.28% among 200,000; note: % is set by controls: 0 for no effect and ±100 for the full control effect; nearly all actives have a fitted effect of over 60% in size
#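 Light output from Kinase-Glo luciferase with luciferin and 10 uM ATP in 50 mM imidazole pH 7.2, KCl, MgCl2, Tween 20, BSA; compound pin-delivered, 8-min ambient incubation, then luminescence read.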
# FLuc modulator – qHTS profiling assay for firefly luciferase inhibitor/activator using purifed enzyme and Km concentrations of substrates (counterscreen for miR-21 project). Luciferin 4-monooxygenase (Photinus pyralis), P08659. purified FLuc, Km substrates, luminescence inhibition. Potency, µM (doses to about 57.5 µM), without a hit: top-dose activity change, negative = inhibition, usual class: inhibitors. hit rate 6.9% among 360,000;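 note: plate controls were vehicle for no effect and reference inhibitor for full effect; nearly all actives have a fitted effect of over 55% in size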
# Target sequence (P08659 whole entry, looked up): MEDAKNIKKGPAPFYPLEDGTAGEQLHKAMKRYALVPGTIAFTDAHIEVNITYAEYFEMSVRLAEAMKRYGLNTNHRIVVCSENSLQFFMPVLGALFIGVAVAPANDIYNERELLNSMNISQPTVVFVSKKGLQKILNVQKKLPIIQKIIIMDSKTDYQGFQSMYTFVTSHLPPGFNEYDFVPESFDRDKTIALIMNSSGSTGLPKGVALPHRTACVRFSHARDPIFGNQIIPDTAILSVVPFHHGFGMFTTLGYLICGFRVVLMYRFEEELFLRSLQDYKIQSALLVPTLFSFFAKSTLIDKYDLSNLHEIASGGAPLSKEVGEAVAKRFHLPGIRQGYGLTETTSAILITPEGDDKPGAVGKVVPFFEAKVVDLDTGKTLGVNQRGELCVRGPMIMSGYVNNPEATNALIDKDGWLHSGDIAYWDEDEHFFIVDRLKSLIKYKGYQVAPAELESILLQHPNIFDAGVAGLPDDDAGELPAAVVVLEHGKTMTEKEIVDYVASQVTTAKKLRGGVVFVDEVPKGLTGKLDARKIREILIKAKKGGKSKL
#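 Biochemical qHTS of compounds, final roughly 60 µM downward over six points, against 10 nM purified firefly luciferase using Km concentrations of substrates (10 uM D-luciferin, 10 uM ATP) in Tris acetate pH 7.5 buffer; luminescence output.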
# NPC1 promoter act – qHTS Assay for NPC1 Promoter Activators; Potency, µM (highest dose often 9.22 µM), inactives show top-dose activation, actives largely listed as activators; Huh7 NPC1 promoter luciferase reporter, 24 h; hit rate 2.4% among 320,000; note: % of control where 0% means no effect; nearly all actives have a fitted effect of over 60% in size
#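 Quantitative HTS used a cell-based reporter: Huh7 cells stably bearing the NPC1 promoter upstream of luciferase were treated with compounds for 24 h, and promoter activation was read as luminescence.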
# * = called active by the depositor; ? = inconclusive; . = no result given; [ ] = dose if it differs, or a comment. Calls come from the whole dose curve; as a rule, active = well fitted curve in the direction sought with a large enough effect; inconclusive = small, poorly fitted or top-dose-only effect, or another doubt; inactive = no such curve, though single readings can be large; an effect the other way counts as inactive or inconclusive. Potency is the fitted concentration of half-maximal effect.
SMILES,SMN2 splice up,Rab9 promoter act,ELG1 genotoxic,KinaseGlo FLuc,FLuc modulator,NPC1 promoter act
Cc1ccc(N2C(=O)c3n[nH]c(C)c3C2c2ccccc2Cl)cc1 (configuration not stated),11%,.,.,.,-15%,.
COc1ccc(-c2nnc(SCC(=O)N3CCCCC3)o2)cc1,13%,?,?,.,?,?
COc1cc(/C=N\NC(C)=O)ccc1OC/C=C/c1ccccc1,.,3%,-9%,.,-7%,2%
CC(=O)NNc1ncnc2c1cnn2-c1ccc(C)c(Cl)c1,2%,16%,16%,4%,24µM*,2%
Cc1ccc(NC2=C(N3CCOCC3)C(=O)c3ccccc3C2=O)cc1,-43%,-1%,6.5µM*,?,9.5µM*,11%
O=C(/C=C\c1ccco1)c1ccc(NC(=O)c2ccco2)cc1,.,?,?,-6%,11µM*,?
COc1cccc(CCNC(=O)c2cnc3sc(N4CCCC4)nn3c2=O)c1,-2%,.,.,.,-10%,.
CC(C)c1nnc(N2C(=O)c3oc4ccccc4c(=O)c3C2c2ccccc2F)s1 (configuration not stated),11%,.,.,.,4%,.
COc1ccc(CC(=O)O/N=C(\N)c2ccncc2)cc1,.,-4%,-2%,.,-17%,1%
Cc1c(CCC(=O)O)c(=O)oc2cc3occ(-c4ccc(F)cc4)c3cc12,?,-3%,3%,3%,?,-3%
CCOC(=O)c1sc2ncn(CC(=O)Nc3ccc(OC)c(Cl)c3)c(=O)c2c1C,-9%,.,.,.,1%,.
CCc1ccccc1NC(=O)c1cccc(Oc2ccc([N+](=O)[O-])cc2Cl)c1,.,0%,-3%,.,2%,-9%
O=C(O)/C=C/c1cccc(NC(=O)c2ccccc2)c1,.,14%,0%,.,?,1%
CCc1ccc(NC(=O)C(=O)NCc2ccccn2)cc1,.,3.5µM*,?,-3%,19µM*,?
O=C(c1cnn(-c2ccccc2)c1)c1ccc2ccccc2c1O,13µM*,?,?,-1%,7.6µM*,?
CCCCCC(=O)N/N=C/c1ccc(N(C)C)cc1,?,?,?,0%,12µM*,?
Cc1ccc(-c2noc(C3CCCN(C(=O)c4ccccc4)C3)n2)o1 (configuration not stated),?,?,9.2µM*,-5%,19µM*,?
O=C(O)/C=C/c1cccc(OCc2ccccc2)c1,-7%,20%,5%,-3%,13µM*,7%
Cc1ccccc1NC(=O)c1ccc2nc(N3CCOCC3)sc2c1,.,?,12%,.,-11%,-2%
COc1cc2c(cc1OC)n(CC(=O)c1ccc(F)cc1)c(=O)n1nc(CCn3nc(C)cc3C)nc21,.,.,.,.,0%,.
CCN(CC)S(=O)(=O)c1cccc(N=Nc2c(O)c3ccccc3oc2=O)c1,.,16%,-2%,.,27µM*,28%
CC(CNC(=O)c1csc2c1CCCCC2)c1ccccc1 (configuration not stated),11µM*,.,.,.,15µM*,.
CC1CCC(NC(=O)c2ccc(CS(=O)(=O)c3ccc(Cl)cc3)o2)CC1 (configuration not stated),.,.,.,.,2%,.
CCOc1ccc2nc(NC(=O)CSC3=NCCS3)sc2c1,6%,?,?,13%,15µM*,?
C/C(=N/O)c1ccc2cc(Br)c3ccccc3c2c1,-10%[9.22 µM],.,.,-3%[7.66 µM],.,.
SMILES,SMN2 splice up,Rab9 promoter act,ELG1 genotoxic,KinaseGlo FLuc,FLuc modulator,NPC1 promoter act
COc1ccccc1C1N=C(c2ccccc2C)NO1 (configuration not stated),.,?,10µM*,.,8.5µM*,21%
Cn1ncc(N=Cc2ccccc2)c1C(N)=O,.,12%,2%,20%,-1%,-1%
O=C(O/N=C\c1ccc(N2CCCCC2)c([N+](=O)[O-])c1)c1ccc(Cl)cc1Cl,-9%,-8%,-2%,4%,-1%,-4%
CC(=O)c1ccc(NC2=NS(=O)(=O)c3ccccc32)cc1,9%,.,.,.,?,.
Cc1cc(/C=C(\C#N)C(=O)Nc2ccccc2)c(C)n1-c1ccc(F)cc1,2%,.,.,.,2.7µM*,.
COCC(C)NC(=O)CSc1ncnc2sc(-c3ccccc3)cc12 (configuration not stated),.,-3%,-7%,.,?,-3%
CCc1nnc2c3ccccc3nc(N3CCN(c4cc(C)ccc4C)CC3)n12,.,.,.,.,6%,.
O=C(Nc1cccc(-c2nc3cccnc3s2)c1)c1cccnc1Cl,.,23%,-7%,.,17µM*,22%
c1ccc(Nc2cccc(Nc3ccccc3)n2)cc1,-22%,?,?,-1%,19µM*,17%
CC(=O)Nc1cccc(C(=O)N/N=C/c2ccccc2F)c1,?,0.79µM*,7.3µM*,?,1.3µM*,3.2µM*
Cc1cc(Cl)ccc1OCC(=O)NC1CCCC1,-76%,2%,?,1%,?,-1%
COc1ccc(-c2csc(N(CCCN(C)C)C(=O)c3ccccc3C)n2)cc1,.,0.28µM*,-10%,.,2%,8%
Cc1ccc(C(=O)Nc2ccc(Br)cc2)cc1S(=O)(=O)NCc1ccccc1,-44%,.,.,.,-13%,.
COc1cccc2c1C(=O)c1c(O)c3c(c(O)c1C2=O)C[C@@](O)(C(=O)CO)C[C@H]3O[C@H]1C[C@@H](N)[C@H](O)[C@@H](C)O1.[W],-18%[9.22 µM],.,.,-7%[7.66 µM],.,.
N/C(=N\OC(=O)c1ccc(Cl)cc1Cl)c1ccccn1,.,0.11µM*,0.26µM*,11µM*,0.095µM*,0.32µM*
O=C(OCc1ccc(COC(=O)c2ccccn2)cc1)c1ccccn1,0%,-5%,1%,-8%,4%[2.3 µM],-2%
c1csc(CNc2ncncc2-c2ccc3c(c2)OCO3)c1,-27%,.,.,-7%,.,.
Cc1ccc(Nc2nc(N)c3ccccc3n2)cc1Cl,.,0.63µM*,?,.,0.95µM*,0.56µM*
Cc1cc(OCC(=O)N(C)C2CCCCC2)ccc1Cl,?,0.63µM*,26%,0%,2.7µM*,0.35µM*
CC1=C(CC[C@H](C)CO)O[C@@H]2C[C@@H]3[C@H]4CC[C@H]5C[C@@H](O)CC[C@]5(C)[C@@H]4CC(=O)[C@@]3(C)[C@@H]12,-1%[9.22 µM],.,.,-3%[7.66 µM],.,.
Cc1nc2cc(NC(=O)N3c4ccccc4CC3C)ccc2o1 (configuration not stated),11µM*,0.89µM*,3.3µM*,-3%,6µM*,0.79µM*
CCOC(=O)C1CCCN(S(=O)(=O)c2cc(-c3onc(C)c3C)ccc2OC)C1 (configuration not stated),.,.,.,.,-2%,.
COc1cc(C(=O)CSc2nccn2C)cc(OC)c1OC,.,8%,11%,.,-1%,0%
Oc1ccc(-c2csc(Nc3ncccn3)n2)c(O)c1,11µM*,1.1µM*,7.3µM*,-2%,3µM*,3.2µM*
